Test results published in PubChem BioAssay (Tox21).
Records with an inconclusive call do not appear. Active and inactive are the calls of the source. Unless noted, the call rests on the fitted dose curve.

Legend:
[1] = Nuclear factor erythroid 2-related factor 2/antioxidant responsive element (Nrf2/ARE) small molecule agonists: qHTS cell viability counter screen in human keratinocytes (AID 1919968; active means well fitted curve in the direction sought with a large enough effect in the repeat runs; an effect the other way counts as inactive or inconclusive; further: nearly all actives have a fitted effect of over 55% in size; further: potency means the concentration at half of the fitted maximal effect)
Procedure, shortened: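 KeratinoSens cells (HaCaT keratinocytes stably carrying an ARE-luciferase reporter) were seeded at 1,500 cells/well and rested 5 h at 37 C/5% CO2. They were then exposed to compounds in DMSO for 23 h. Viability was read by CellTiter-Fluor fluorescence after 1 h.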

[2] = Nuclear factor erythroid 2-related factor 2/antioxidant responsive element (Nrf2/ARE) small molecule agonists: luciferase reporter gene qHTS assay in human keratinocytes (AID 1919969); further: nearly all actives have a fitted effect of over 35% in size; further: potency means the concentration at half of the fitted maximal effect
[3] = target: Gonadotropin-releasing hormone receptor (Homo sapiens) (UniProt P30968); assay: Human gonadotropin-releasing hormone receptor (GnRHR) small molecule agonists, calcium flux assay in GnRHR-HEK293 cells (AID 1920063); further: nearly all actives have a fitted effect of over 35% in size
Procedure, shortened: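 HEK293 cells stably expressing human GnRHR were plated 18 h at 37 °C, loaded with calcium dye 1 h at 37 °C, then given compound in agonist mode; fluorescence (Ex/Em 480/540) read kinetically for 3 min at 1 s intervals.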

[4] = target: KiSS-1 receptor (Homo sapiens) (UniProt Q969F8); assay: Human kisspeptin (KISS1R) small molecule agonists, calcium flux assay in KISS1R-HEK293 cells (AID 1920064; active means well fitted curve in the direction sought with a large enough effect in the repeat runs; an effect the other way counts as inactive or inconclusive)
Procedure, shortened: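 HEK293 cells stably expressing human KISS1R were plated 18 h at 37 °C, loaded with calcium dye for 1 h at 37 °C, then given compound by pin tool. Fluorescence (Ex/Em 480/540) was read kinetically for 3 min.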

[5] = G protein-coupled receptor (GPCR) small molecule agonists, calcium flux assay: HEK293 wild type cell line counter screen (AID 1920065)
Procedure, shortened: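 Cells were plated and cultured 18 h at 37 C/5% CO2, then loaded with calcium dye for 1 h at 37 C. Compounds in DMSO were pin-transferred in agonist mode, and fluorescence (Ex/Em 480/540) was read kinetically for 3 min at 1 s intervals.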

[6] = p53 small molecule agonists, cell-based qHTS assay with human liver microsomes (AID 1963577);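 further: p53 response element beta-lactamase reporter cells with liver microsomes plus NADPH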
Procedure, shortened: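 p53RE-bla cells; 5 h settle, 37 C/5% CO2; cpd + HLM 0.5 mg/mL + NADPH 0.5 mg/mL (final); 16 h 37 C; LiveBLAzer 2 h RT dark; fluorescence readout.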

[7] = p53 small molecule agonists, cell-based qHTS assay with rat liver microsomes (AID 1963578)
Procedure, shortened: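 Rat liver microsome activation: microsomes 0.5 mg/mL, NADPH 0.5 mg/mL final; p53RE-bla cells, 16 h 37 C; LiveBLAzer readout, 2 h RT dark.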

[8] = p53 small molecule agonists, cell-based qHTS assay with human liver microsomes: qHTS cell viability counter screen (AID 1963579); further: nearly all actives have a fitted effect of over 45% in size
Procedure, shortened: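 Luminescent CellTiter-Glo read-out, 30 min at room temperature, gauged cytotoxicity in p53RE-bla cells exposed 16 h at 37 C to DMSO-dissolved compounds with metabolic activation by human liver microsomes and NADPH, each 0.5 mg/mL final.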

[9] = p53 small molecule agonists, cell-based qHTS assay with rat liver microsomes: qHTS cell viability counter screen (AID 1963580); further: nearly all actives have a fitted effect of over 45% in size
Procedure, shortened: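 p53RE-bla HCT-116 cells (4,000/well) rested 5 h at 37 C, then given Tox21 compounds in DMSO with rat liver microsomes (0.5 mg/mL final) plus NADPH (0.5 mg/mL final) for 16 h at 37 C. Viability read by CellTiter-Glo luminescence after 30 min at room temperature.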

[10] = p53 small molecule agonists, cell-based qHTS assay: qHTS cell viability counter screen (AID 1963581); further: nearly all actives have a fitted effect of over 45% in size
Procedure, shortened: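 p53RE-bla HCT-116 cells were exposed to compounds for 16 h at 37 C; after the beta-lactamase FRET read in the same wells, CellTiter-Glo was added and luminescence (intracellular ATP) read after 30 min at room temperature.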

[11] = p53 small molecule agonists, cell-based qHTS assay (AID 1963582; active means well fitted activation curve with a large enough effect in the signal ratio in the repeat runs, not every such curve was filed as active; the % refers to the signal ratio)
Procedure, shortened: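 p53RE-bla beta-lactamase reporter cells rested 5 h at 37 C/5% CO2, then received compounds in DMSO by pin transfer and were incubated 16 h at 37 C. LiveBLAzer B/G FRET substrate was loaded for 2 h at room temperature before fluorescence reading.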

[12] = target: 5-hydroxytryptamine receptor 2A (Homo sapiens) (UniProt P28223); assay: 5-hydroxytryptamine receptor 2A (HTR2A) small molecule antagonists, cell-based qHTS assay (AID 1963586); further: nearly all actives have a fitted effect of over 45% in size
Procedure, shortened: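 Antagonist-mode intracellular calcium assay: DOI (4 nM) added after 5 min compound pre-incubation at room temperature to dye-loaded HTR2A-CHO cells. Fluorescence followed for 3 min, sampled every second.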

[13] = target: Muscarinic acetylcholine receptor M1 (Homo sapiens) (UniProt P11229); assay: Cholinergic receptor muscarinic 1 (CHRM1) small molecule antagonists, cell-based qHTS assay (AID 1963588); further: nearly all actives have a fitted effect of over 40% in size
Procedure, shortened: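 CHRM1-CHO calcium-flux assay, antagonist mode. Cells were seeded 18 h, dye-loaded 1 h at 37 C and given compound for 5 min at RT, then acetylcholine was added at 50nM. FDSS fluorescence was read 3 min; 15 concentrations, three runs.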

[14] = target: Muscarinic acetylcholine receptor M1 (Homo sapiens) (UniProt P11229); assay: Cholinergic receptor muscarinic 1 (CHRM1) small molecule agonists, cell-based qHTS assay (AID 1963589); further: nearly all actives have a fitted effect of over 35% in size
Procedure, shortened: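 CHO cells stably expressing human CHRM1, seeded 18 h at 37 C/5% CO2, dye-loaded 1 h at 37 C, then given compound in agonist mode; intracellular calcium fluorescence read kinetically at 1 s intervals. Fifteen concentrations, three independent runs.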

[15] = cAMP Responsive Elements (CRE) small molecule agonists, cell-based qHTS assay (AID 1963590)
Procedure, shortened: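 CRE-bla HEK 293T cells in DMEM with 10% dialyzed FBS, NEAA, pyruvate and 25 mM HEPES were plated 18 h at 37 C/5% CO2, then exposed to compounds in DMSO for 3 h before LiveBLAzer B/G FRET substrate addition.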

[16] = target: Beta-2 adrenergic receptor (Homo sapiens) (UniProt P07550); assay: Adrenergic beta2 receptor (ADRB2) small molecule antagonists, cell-based qHTS assay (AID 1963592); further: series mostly up to about 92 µM; nearly all actives have a fitted effect of over 50% in size
Procedure, shortened: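 Cells (CHO, stable ADRB2 overexpression) incubated 18-20hr at 37C; compounds added from DMSO; agonist mix (1nM isoproterenol, 100uM IBMX, 25uM Ro-20-1724) added; 0.5hr RT; d2-cAMP and anti-cAMP-cryptate added; 1hr RT; 665/615 nm read.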

[17] = target: D(2) dopamine receptor (Homo sapiens) (UniProt P14416); assay: Dopamine D2 receptor (DRD2) small molecule agonists, cell-based qHTS assay (AID 1963594); further: nearly all actives have a fitted effect of over 35% in size
Procedure, shortened: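 HEK293 cells stably expressing DRD2 were cultured 24 h at 37 C, then given Ro20-1724 (0.1 mM final) and compounds for 10 min at room temperature. NKH477 (200nM) was then added for 30 min. cAMP was read by HTRF.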

[18] = cAMP Responsive Elements (CRE) small molecule antagonists, cell-based qHTS assay (AID 1963591; active means well fitted inhibition curve with a large enough effect in the signal ratio in the repeat runs, not every such curve was filed as active; the % refers to the signal ratio)
Procedure, shortened: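 CRE-bla HEK293T cells were plated 18 h at 37 °C/5% CO2, pinned with compound in DMSO, then stimulated with NKH477 at 0.25 uM final for 3 h. LiveBLAzer B/G FRET substrate was added and plates incubated 2 h at room temperature.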

[19] = target: D(2) dopamine receptor (Homo sapiens) (UniProt P14416); assay: Dopamine D2 receptor (DRD2) small molecule antagonists, cell-based qHTS assay (AID 1963595; active means well fitted inhibition curve with a large enough effect in the signal ratio in the repeat runs, with a control signal flat; the % refers to the signal ratio)
Procedure, shortened: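 Stable D2 receptor HEK293 line, 24 h after seeding. Compound preincubated 10 min, then quinpirole (12 nM) with forskolin analogue NKH477 (200 nM), 30 min, room temperature. Detection by time-resolved FRET of cAMP.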

[20] = target: 5-hydroxytryptamine receptor 2A (Homo sapiens) (UniProt P28223); assay: 5-hydroxytryptamine receptor 2A (HTR2A) small molecule agonists, cell-based qHTS assay (AID 1963587); further: nearly all actives have a fitted effect of over 30% in size
Procedure, shortened: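 HTR2A-CHO cells, plated 18 h at 37 C/5% CO2, dye-loaded 1 h at 37 C; compounds in DMSO added by pin tool (agonist mode). Intracellular calcium flux read as kinetic fluorescence on FDSS over 2 min at 1 s intervals.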
On the % scale 0 is the no-effect control and ±100 the full control effect.

Muscarinic acetylcholine receptor M1 (Homo sapiens), sequence (P11229 whole entry, looked up): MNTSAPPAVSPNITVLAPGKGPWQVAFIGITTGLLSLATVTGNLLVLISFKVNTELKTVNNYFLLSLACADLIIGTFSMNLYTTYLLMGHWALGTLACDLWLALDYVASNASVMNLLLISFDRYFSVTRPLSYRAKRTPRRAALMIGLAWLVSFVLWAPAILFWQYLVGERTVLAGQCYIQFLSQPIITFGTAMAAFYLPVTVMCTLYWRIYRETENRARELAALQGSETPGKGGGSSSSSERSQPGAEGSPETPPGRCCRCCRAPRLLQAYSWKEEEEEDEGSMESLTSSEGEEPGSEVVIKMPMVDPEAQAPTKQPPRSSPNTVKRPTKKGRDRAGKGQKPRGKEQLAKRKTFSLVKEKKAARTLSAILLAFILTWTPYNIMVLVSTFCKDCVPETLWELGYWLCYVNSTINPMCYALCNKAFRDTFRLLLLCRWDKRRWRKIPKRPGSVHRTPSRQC
Beta-2 adrenergic receptor (Homo sapiens), sequence (P07550 whole entry, looked up): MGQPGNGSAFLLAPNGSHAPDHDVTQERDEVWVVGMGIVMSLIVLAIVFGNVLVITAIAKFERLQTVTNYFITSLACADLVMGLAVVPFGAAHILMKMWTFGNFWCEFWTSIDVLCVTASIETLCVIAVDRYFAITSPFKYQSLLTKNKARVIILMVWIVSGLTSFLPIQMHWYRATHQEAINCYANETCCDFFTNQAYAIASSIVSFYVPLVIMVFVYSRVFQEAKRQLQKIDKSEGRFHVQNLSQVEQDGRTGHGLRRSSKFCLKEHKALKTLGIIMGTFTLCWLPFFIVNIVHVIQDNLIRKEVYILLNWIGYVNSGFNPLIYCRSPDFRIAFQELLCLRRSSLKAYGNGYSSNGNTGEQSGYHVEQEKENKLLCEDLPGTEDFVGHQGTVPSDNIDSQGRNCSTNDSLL
5-hydroxytryptamine receptor 2A (Homo sapiens), sequence (P28223 whole entry, looked up): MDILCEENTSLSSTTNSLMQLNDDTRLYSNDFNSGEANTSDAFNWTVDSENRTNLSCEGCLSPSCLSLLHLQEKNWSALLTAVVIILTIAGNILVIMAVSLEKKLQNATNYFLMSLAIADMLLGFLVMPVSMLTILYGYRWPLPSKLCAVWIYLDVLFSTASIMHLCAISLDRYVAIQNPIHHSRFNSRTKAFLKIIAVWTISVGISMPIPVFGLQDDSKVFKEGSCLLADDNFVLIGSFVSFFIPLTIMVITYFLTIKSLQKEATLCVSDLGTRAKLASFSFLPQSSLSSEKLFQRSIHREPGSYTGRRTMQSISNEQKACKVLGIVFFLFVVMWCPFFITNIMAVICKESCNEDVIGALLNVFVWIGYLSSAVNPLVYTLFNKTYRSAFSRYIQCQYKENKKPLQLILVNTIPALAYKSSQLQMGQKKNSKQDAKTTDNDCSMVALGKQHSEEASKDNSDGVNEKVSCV
D(2) dopamine receptor (Homo sapiens), sequence (P14416 whole entry, looked up): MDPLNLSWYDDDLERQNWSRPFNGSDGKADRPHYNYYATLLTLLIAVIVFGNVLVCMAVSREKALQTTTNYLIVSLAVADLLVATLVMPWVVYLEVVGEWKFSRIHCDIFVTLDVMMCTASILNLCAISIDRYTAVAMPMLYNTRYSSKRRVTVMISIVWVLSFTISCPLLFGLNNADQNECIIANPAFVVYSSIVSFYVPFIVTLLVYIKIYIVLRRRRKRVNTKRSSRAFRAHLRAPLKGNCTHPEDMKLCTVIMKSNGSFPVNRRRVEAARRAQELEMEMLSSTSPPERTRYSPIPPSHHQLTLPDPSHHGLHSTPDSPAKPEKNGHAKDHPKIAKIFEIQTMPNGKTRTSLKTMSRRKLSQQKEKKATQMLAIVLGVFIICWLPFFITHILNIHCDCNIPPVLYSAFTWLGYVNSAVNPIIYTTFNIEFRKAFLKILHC
Gonadotropin-releasing hormone receptor (Homo sapiens), sequence (P30968 whole entry, looked up): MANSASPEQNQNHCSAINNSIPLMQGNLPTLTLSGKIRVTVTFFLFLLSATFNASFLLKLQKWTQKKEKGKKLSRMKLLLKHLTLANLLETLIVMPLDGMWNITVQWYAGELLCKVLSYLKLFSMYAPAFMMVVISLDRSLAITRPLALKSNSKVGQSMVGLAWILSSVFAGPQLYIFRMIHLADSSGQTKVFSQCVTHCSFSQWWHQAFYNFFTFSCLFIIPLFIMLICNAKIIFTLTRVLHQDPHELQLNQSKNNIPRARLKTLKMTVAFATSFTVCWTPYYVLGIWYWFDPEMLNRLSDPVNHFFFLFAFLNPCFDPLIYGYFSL
KiSS-1 receptor (Homo sapiens), sequence (Q969F8 whole entry, looked up): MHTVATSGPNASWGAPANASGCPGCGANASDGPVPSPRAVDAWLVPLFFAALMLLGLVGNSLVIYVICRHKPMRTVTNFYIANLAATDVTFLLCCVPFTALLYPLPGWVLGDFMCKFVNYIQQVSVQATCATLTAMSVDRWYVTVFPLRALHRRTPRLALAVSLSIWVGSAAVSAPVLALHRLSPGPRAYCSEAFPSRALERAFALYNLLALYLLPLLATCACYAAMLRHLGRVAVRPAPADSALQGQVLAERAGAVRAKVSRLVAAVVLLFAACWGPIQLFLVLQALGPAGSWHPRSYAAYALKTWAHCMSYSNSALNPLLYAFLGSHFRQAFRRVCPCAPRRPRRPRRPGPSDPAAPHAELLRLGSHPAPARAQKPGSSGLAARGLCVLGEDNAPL

CSc1nc(NC2CC2)nc(NC(C)(C)C)n1
inactive: Potency [1] | Potency [2] | Potency [3] | outcome [4] | outcome [5] | Potency [6] | Potency [7] | Potency [8] | Potency [9] | Potency [10] | Potency [11] | Potency [12] | Potency [13] | Potency [14] | Potency [15] | Potency [16] | Potency [17]

c1ccc(CC2=NCCN2)cc1
inactive: Potency [1] | Potency [2] | Potency [3] | outcome [4] | outcome [5] | Potency [6] | Potency [7] | Potency [8] | Potency [9] | Potency [10] | Potency [11] | Potency [12] | Potency [13] | Potency [14] | Potency [15] | Potency [18] | Potency [16] | Potency [17] | Potency [19]

C[C@@H]1CN(CCCn2c3ccccc3c3ccccc32)C[C@H](C)N1
inactive: Potency [2] | Potency [3] | outcome [4] | outcome [5] | Potency [6] | Potency [7] | Potency [8] | Potency [9] | Potency [10] | Potency [11] | Potency [12] | Potency [13] | Potency [14] | Potency [19]
active: Potency [1] 26.6 µM

CN1CCN(CC(=O)N2c3ccccc3C(=O)Nc3cccnc32)CC1
inactive: activity change, negative = cytotoxicity [1] 0.0434% [at 8.39 µM] | activity, positive = activation [2] -1.98% [at 8.39 µM] | activity change [3] -0.376% [at 5.22 µM, hits give high values] | activation [4] 7.1% [at 6.97 µM] | activation [5] -0.198% [at 5.23 µM] | activation [6] 8.34% [at 5.99 µM] | activation [7] 0.0177% [at 5.99 µM] | activity change, negative = cytotoxicity [8] 5.54% [at 5.99 µM] | activity change, negative = cytotoxicity [9] 1.67% [at 5.99 µM] | activity change, negative = cytotoxicity [10] 22.9% [at 5.99 µM] | activation [11] -1.98% [at 5.99 µM] | activity, negative = inhibition [12] 57.8% [at 5.62 µM] | activation [20] 0.502% [at 7.02 µM] | activation [15] -0.47% [at 8.39 µM] | activity change, negative = inhibition [18] -9.03% [at 8.39 µM] | activity change, negative = inhibition [16] -1.73% [at 8.39 µM] | activity change, negative = inhibition [19] 3.87% [at 8.38 µM]

CCCCCCCCN
inactive: Potency [1] | Potency [2] | Potency [3] | outcome [4] | outcome [5] | Potency [6] | Potency [7] | Potency [8] | Potency [9] | Potency [10] | Potency [11] | Potency [12] | Potency [13] | Potency [14] | Potency [16] | Potency [17] | Potency [19]

Cc1ccc2c(c1)C(=O)c1ccccc1C2=O
active: Potency [2] 2.72 µM
inactive: Potency [1] | Potency [3] | outcome [4] | outcome [5] | Potency [6] | Potency [7] | Potency [8] | Potency [9] | Potency [10] | Potency [11] | Potency [12] | Potency [13] | Potency [14] | Potency [16] | Potency [17]

C=C[C@@H](C)CCC=C(C)C
inactive: Potency [1] | Potency [2] | Potency [3] | outcome [4] | outcome [5] | Potency [6] | Potency [7] | Potency [8] | Potency [9] | Potency [10] | Potency [11] | Potency [12] | Potency [13] | Potency [14] | Potency [15] | Potency [18] | Potency [16] | Potency [17] | Potency [19]

O=C(Nc1cccc(C2=NCCN2)c1)Nc1cccc(C2=NCCN2)c1
inactive: activity change, negative = cytotoxicity [1] 19.9% [at 19 µM] | activity, positive = activation [2] -4.28% [at 19 µM] | activity change [3] -0.181% [at 11.8 µM, hits give high values] | activation [4] -0.538% [at 15.8 µM] | activation [5] 2.04% [at 11.8 µM] | activation [6] -0.295% [at 13.5 µM] | activation [7] -1.12% [at 13.6 µM] | activity change, negative = cytotoxicity [8] 1.91% [at 13.5 µM] | activity change, negative = cytotoxicity [9] 0.748% [at 13.5 µM] | activity change, negative = cytotoxicity [10] -8.13% [at 13.5 µM] | activation [11] 1.58% [at 13.5 µM] | activity, negative = inhibition [12] -37.2% [at 12.7 µM] | activity, negative = inhibition [13] -4.67% [at 12.6 µM] | activation [14] -0.0869% [at 15.8 µM] | activity change, negative = inhibition [18] -6.62% [at 18.9 µM] | activation [17] -15.4% [at 19 µM] | activity change, negative = inhibition [19] -4.58% [at 18.9 µM]
